Reference: PubChem BioAssay (NCI)
This is part of a sample that, as a whole, favours compounds with a hit. Of some 79,000 tested, about 15% had one in any assay. Calls of active or inactive are those of the source. Cut-off read from the data, not from the text of the source: active = growth inhibition above about 70%; inactive = the rest.

Legend:
[1] = NCI Yeast Anticancer Drug Screen. Data for the rad52 strain (AID 147);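 note: 0% = growth of vehicle-treated control cultures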; conditions: S. cerevisiae rad52 mutant growth inhibition, active compounds read high
Procedure, shortened: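 Here a repair-compromised yeast strain receives each compound; its growth is then quantified and normalised to vehicle-only controls.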

[2] = NCI Yeast Anticancer Drug Screen. Data for the wt1 strain (AID 149);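 note: 0% = growth of vehicle-treated wt1 cultures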; conditions: S. cerevisiae wt1 strain (SPY 50644) growth inhibition, active compounds read high
Procedure, shortened: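 Vehicle-normalised growth inhibition; strain wt1; compound exposure.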

[3] = NCI Yeast Anticancer Drug Screen. Data for the rad50EPP+ strain (AID 151);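 note: 0% = growth of vehicle-treated control cultures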; conditions: S. cerevisiae rad50 mutant strain, active compounds read high
Procedure, shortened: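 Read-out is yeast growth inhibition relative to vehicle; cells used were the rad50EPP+ strain.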

[4] = NCI Yeast Anticancer Drug Screen. Data for the mgt1 strain (AID 153); conditions: S. cerevisiae mgt1 mutant growth inhibition, active compounds read high
Procedure, shortened: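 Measured: inhibition of mgt1 yeast growth by compound, normalized to vehicle-treated cultures.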

[5] = NCI Yeast Anticancer Drug Screen. Data for the rad50 strain (AID 155);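 note: 0% = growth of vehicle-only cultures of the same strain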; conditions: S. cerevisiae rad50 strain growth inhibition, active compounds read high
Procedure, shortened: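 A DNA repair-deficient yeast mutant serves as the test organism; compound-induced growth inhibition is calculated against vehicle-treated cells.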

[6] = NCI Yeast Anticancer Drug Screen. Data for the mec2-1 strain (AID 157); conditions: S. cerevisiae mec2-1 strain, active compounds read high
Procedure, shortened: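 Using mec2-1 yeast: add compound, measure growth, express inhibition versus vehicle-treated cultures.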

[7] = NCI Yeast Anticancer Drug Screen. Data for the rad14 strain (AID 159);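 note: 0% = growth of vehicle-treated control cultures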; conditions: S. cerevisiae rad14 strain growth inhibition, active compounds read high
Procedure, shortened: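 Vehicle-treated cultures served as the baseline for growth inhibition of a DNA repair-mutant yeast strain exposed to each compound.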

[8] = NCI Yeast Anticancer Drug Screen. Data for the sgs1 mgt1 strain (AID 161);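 note: 0% = growth of cultures given vehicle only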; conditions: S. cerevisiae sgs1 mgt1 strain, active compounds read high
Procedure, shortened: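 Growth of a repair-deficient yeast mutant was monitored after compound treatment and expressed as inhibition relative to vehicle-treated cultures.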

[9] = NCI Yeast Anticancer Drug Screen. Data for the cln2 rad14 strain (AID 165);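 note: 0% = growth equal to vehicle treated cultures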; conditions: S. cerevisiae cln2 rad14 strain, active compounds read high
Procedure, shortened: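 Yeast strain cln2 rad14, bearing defects in cell cycle control and DNA repair, serves as the test system; values reflect growth inhibition compared with vehicle.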

[10] = NCI Yeast Anticancer Drug Screen. Data for the bub3 strain (AID 167); conditions: S. cerevisiae bub3 mutant strain, active compounds read high
Procedure, shortened: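 Inhibition values come from growth of compound-treated mutant yeast normalised to vehicle-treated controls.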

[11] = NCI Yeast Anticancer Drug Screen. Data for the wt2 strain (AID 169);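 note: 0% = growth of vehicle-treated yeast cultures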; conditions: S. cerevisiae wt2 strain growth inhibition, active compounds read high
Procedure, shortened: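 Treated yeast vs. vehicle-treated yeast: growth inhibition determined.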

[12] = NCI Yeast Anticancer Drug Screen. Data for the mlh1 strain (AID 171);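 note: 0% = growth of vehicle-treated control cultures of the same strain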; conditions: S. cerevisiae mlh1 strain growth inhibition, active compounds read high
Procedure, shortened: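 A yeast strain with a defined genetic lesion serves as the test organism. Cultures receive compound or vehicle, and growth is measured.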

[13] = NCI Yeast Anticancer Drug Screen. Data for the mlh1 rad18 strain (AID 175); conditions: S. cerevisiae mlh1 rad18 strain growth inhibition, active compounds read high
Procedure, shortened: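 Steps: expose repair-defective yeast to compound; measure growth; express inhibition against vehicle-treated controls.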

[14] = NCI Yeast Anticancer Drug Screen. Data for the rad18 strain (AID 177); conditions: S. cerevisiae rad18 mutant growth inhibition, active compounds read high
Procedure, shortened: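 Measured value is growth inhibition of a yeast strain bearing a DNA repair alteration, referenced to vehicle-treated cells.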

[15] = at 5.0 µM (retest, dose inferred, filed as 0.5)
[16] = at 50.0 µM (retest, dose inferred, filed as 5.0)

Measured: growth inhibition

O=C(O)C1C2CCC(C2)C1c1ccccc1 (stereo not drawn)
inactive: [1]; at 1.2 µM -1% | [1]; at 3.7 µM -3% | [1]; at 11.0 µM -6% | [1]; at 33.0 µM -3% | [1]; at 100.0 µM 20% | [2]; at 1.2 µM -1% | [2]; at 3.7 µM -2% | [2]; at 11.0 µM -4% | [2]; at 33.0 µM -1% | [2]; at 100.0 µM 26% | [3]; at 1.2 µM -1% | [3]; at 3.7 µM -2% | [3]; at 11.0 µM -2% | [3]; at 33.0 µM -2% | [3]; at 100.0 µM -3% | [4]; at 1.2 µM -1% | [4]; at 3.7 µM -1% | [4]; at 11.0 µM -4% | [4]; at 33.0 µM -5% | [4]; at 100.0 µM 31% | [5]; at 1.2 µM -10% | [5]; at 3.7 µM -51% | [5]; [15] -2% | [5]; at 11.0 µM 2% | [5]; at 33.0 µM -3% | [5]; [16] 10% | [5]; at 50.0 µM 19.4% | [5]; at 100.0 µM 34% | [6]; at 1.2 µM -1% | [6]; at 3.7 µM -4% | [6]; [15] -8% | [6]; at 11.0 µM -7% | [6]; at 33.0 µM -1% | [6]; [16] 8% | [6]; at 50.0 µM 14.4% | [6]; at 100.0 µM 31% | [7]; at 1.2 µM 0% | [7]; at 3.7 µM 0% | [7]; at 11.0 µM -5% | [7]; at 33.0 µM -8% | [7]; at 100.0 µM 13% | [8]; [15] -2% | [8]; [16] 8% | [8]; at 50.0 µM 10.2% | [9]; [15] -6% | [9]; [16] 8% | [9]; at 50.0 µM 11% | [10]; at 1.2 µM -1% | [10]; at 3.7 µM 11% | [10]; [15] 29% | [10]; at 11.0 µM 36% | [11]; at 1.2 µM -1% | [11]; at 3.7 µM 7% | [11]; at 11.0 µM -3% | [11]; at 33.0 µM 0% | [11]; at 100.0 µM 37% | [12]; at 1.2 µM -2% | [12]; at 3.7 µM -2% | [12]; at 11.0 µM -1% | [12]; at 33.0 µM -2% | [12]; at 100.0 µM 31% | [13]; [15] -1% | [13]; [16] 6% | [13]; at 50.0 µM 20.1% | [14]; at 1.2 µM 0% | [14]; at 3.7 µM -1% | [14]; at 11.0 µM -5% | [14]; at 33.0 µM 1% | [14]; at 100.0 µM 47%
active: [10]; at 33.0 µM 77% | [10]; [16] 90% | [10]; at 50.0 µM 95% | [10]; at 100.0 µM 94%
